Source: the supplement of paper PMC13380429

System: Vero E6 infected with SARS-CoV-2
Assay: inhibition of SARS-CoV-2 cytopathic effect; higher = more antiviral protection, active = above 15
Conditions: 48 h

Measured: inhibition of SARS-CoV-2 cytopathic effect

CCC1(c2c[nH]cn2)Cc2ccccc2C1 [atipamezole]
inactive: 1 nM 0.76% | 8.33 nM 2.54% | 100 nM 0.58% | 833.33 nM 2.4% | 10000 nM 1.28%

CCn1c(-c2nonc2N)nc2cnc(Oc3cccc(NC(=O)c4ccc(OCCN5CCOCC5)cc4)c3)cc21
inactive: 1 nM 3.5% | 8.33 nM 0.11% | 100 nM -2.86% | 833.33 nM -4.75% | 10000 nM -5.7%

CCN1CCN(c2ccc(C(C)(C)NC(=O)c3cc4[nH]c5ccccc5c(=O)c4cc3F)cn2)CC1
inactive: 1 nM 0.53% | 8.33 nM -0.52% | 100 nM 3.59% | 833.33 nM 2.28%
active: 10000 nM 26.8%

O=C(CCCCCN1C(=O)c2cccc3cccc(c23)C1=O)NO [scriptaid]
inactive: 1 nM 4.82% | 8.33 nM 3.4% | 100 nM -3.14% | 833.33 nM -13.6% | 10000 nM -24.8%

COCCc1ccc(OCC(O)CNC(C)C)cc1 (stereo not given) [metoprolol]
inactive: 1 nM 2% | 8.33 nM 1.22% | 100 nM -0.12% | 833.33 nM -0.66% | 10000 nM 1.25%

NC12CC3CC(CC(C3)C1)C2 [amantadine]
inactive: 1 nM 0.16% | 8.33 nM 1.94% | 100 nM 0.25% | 833.33 nM 0.33% | 10000 nM 3.28%

Cc1ccc(S(=O)(=O)Cc2nc(-c3ccc(C(=O)NCc4cccnc4)cc3)oc2C)cc1
inactive: 1 nM -2.69% | 8.33 nM -2.16% | 100 nM -15.4% | 833.33 nM -19.2% | 10000 nM -16.4%

c1cc(Cc2cnc[nH]2)ccn1 [immethridine]
inactive: 1 nM 0.32% | 8.33 nM 2.15% | 100 nM 0.76% | 833.33 nM 4.67% | 10000 nM 1.99%

CC(C)(N)c1nc(-c2ccc(OC(F)(F)F)cc2)c[nH]1
inactive: 1 nM 0.82% | 8.33 nM 0.2% | 100 nM 2.45% | 833.33 nM 1.1% | 10000 nM -2.65%

c1ccc2c(c1)sc1ccccc12 [dibenzothiophene]
inactive: 1 nM -0.91% | 8.33 nM 1.31% | 100 nM 0.34% | 833.33 nM 0.07% | 10000 nM 0.68%

CCCN(CCC)C(=O)C1=Cc2ccc(-c3ccc(C(=O)N4CCCC4)cc3)cc2N=C(N)C1 [motolimod]
inactive: 1 nM 0.77% | 8.33 nM 0.05% | 100 nM 1.88% | 833.33 nM 1.37% | 10000 nM -1.01%

Nc1ccc(/N=N/c2ccccc2)c(N)n1 [phenazopyridine]
inactive: 1 nM 1.34% | 8.33 nM 0.46% | 100 nM 0.72% | 833.33 nM 1.24% | 10000 nM 0.27%

Cn1c(=O)n(-c2ccc(C(C)(C)C#N)cc2)c2c3cc(-c4cnc5ccccc5c4)ccc3ncc21
inactive: 1 nM 1.43% | 8.33 nM -0.22% | 100 nM 0.93% | 833.33 nM -5.08% | 10000 nM -5.4%

COc1cccc(-c2cc(=O)c3ccccc3o2)c1N
inactive: 1 nM 1.12% | 8.33 nM -3.81% | 100 nM -0.32% | 833.33 nM -3.58% | 10000 nM -5.22%

CN(C)Cc1c(C(=O)NCCOc2ccc(C(=O)NO)cc2)oc2ccccc12
inactive: 1 nM -1.08% | 8.33 nM 3.14% | 100 nM -1.35% | 833.33 nM -15.5% | 10000 nM -26.9%

O=C(NCCN1CCC2(CC1)C(=O)NCN2c1cccc(F)c1)c1ccc(F)c(F)c1
inactive: 1 nM 3.32% | 8.33 nM 2.54% | 100 nM 0.98% | 833.33 nM 1.22%
active: 10000 nM 22%

CC(C)NNC(=O)c1ccncc1 [iproniazid]
inactive: 1 nM 0.77% | 8.33 nM -0.06% | 100 nM 0.89% | 833.33 nM 0.46% | 10000 nM -1.76%

N#Cc1c(-c2ccccc2)cc(-c2cc(Br)ccc2O)[nH]c1=O
inactive: 1 nM 0.98% | 8.33 nM 2.69% | 100 nM 3% | 833.33 nM 2.87% | 10000 nM 3.55%

COc1cc(S(C)(=O)=O)ccc1Nc1nc2ccc(-c3ccc(NC(=O)[C@H](C)c4ccc(F)cc4)cc3)cn2n1
inactive: 1 nM 0.71% | 8.33 nM -3.05% | 100 nM 0.88% | 833.33 nM -5.66% | 10000 nM -4.51%

N[C@@H]1[C@H]2CN(c3nc4c(cc3F)c(=O)c(C(=O)O)cn4-c3ccc(F)cc3F)C[C@@H]12 [trovafloxacin]
inactive: 1 nM -8.03% | 8.33 nM -6.09% | 100 nM -4.83% | 833.33 nM -0.82% | 10000 nM -1.33%
